{"source": "PubChem BioAssay AID1532", "about": "(PCMD, 2009)", "test_system": "RmlC (dTDP-4-dehydrorhamnose 3,5-epimerase) and RmlD (dTDP-4-dehydrorhamnose reductase), coupled enzyme assay", "assay": "RmlC and RmlD coupled enzyme inhibitors, primary screen, biochemical, 384-well, compound mixtures, retest (AID 1532)", "details": "384-well mixture HTS, at 5.5 µM, stronger effect = higher value", "key": {"[1]": {"details": "measured here: mean retest inhibition"}}, "note": "The whole screen tested about 110,000 compounds, of which about 420 (0.38%) were called active. No stated cut-off is given here; in the data, active means inhibition above about 30% (passing the limit was not always enough); inconclusive means no clear call, values can overlap the other calls. Shown is part of a subset that was picked to be rich in actives.", "data": [{"smiles": "COc1ccc(C2/C=C\\CN(S(=O)(=O)c3cccs3)CC(=O)N2Cc2ccc(F)cc2)cc1", "note": "(stereo not given)", "values": [{"measurement": "inhibition", "value": "-18.6% (inactive)"}]}, {"smiles": "CCCC[C@@H]1CN=C(N)N1CCCC", "values": [{"measurement": "inhibition", "value": "-28.4% (inactive)"}]}, {"smiles": "Cc1cccc(NC(=O)c2sc3nc4c(c(-c5ccco5)c3c2N)CCC4)c1", "values": [{"measurement": "inhibition", "value": "20.3% (inactive)"}]}, {"smiles": "C#CCNC(=O)C1=C[C@@H](c2ccccc2)[C@H](CCCO)[C@@H](OCC)O1", "values": [{"measurement": "inhibition", "value": "0.66% (inactive)"}]}, {"smiles": "C/C=C\\C=C\\C(=O)N1CC2(CC(c3cccc(NC(=O)/C(C)=C\\C)c3)=NO2)C[C@H]1C(N)=O", "note": "(stereo not given in full)", "values": [{"measurement": "inhibition", "value": "-0.91% (inactive)"}]}, {"smiles": "CNC(=O)c1[nH]cnc1C(=O)N[C@@H](CC(C)C)C(=O)OC(C)(C)C", "values": [{"measurement": "inhibition", "value": "-13.2% (inactive)"}]}, {"smiles": "C#CCO[C@@H]1C[C@H](n2cnc3c(=O)[nH]c(NC(=O)C(C)C)nc32)O[C@@H]1CO", "values": [{"measurement": "inhibition", "value": "17.4% (inactive)"}]}, {"smiles": "CCOC(=O)c1ccccc1NC(=O)c1c(N)n(C)c(=O)[nH]c1=O", "values": [{"measurement": "inhibition", "value": "7.68% (inactive)"}]}, {"smiles": "CC1(C)S[C@@H]2[C@H](NC(=O)COc3ccccc3)C(=O)N2C1C(=O)OCc1ccccc1", "note": "(stereo not given in full)", "values": [{"measurement": "inhibition", "value": "5.36% (inactive)"}]}, {"smiles": "COC(=O)c1ccc(C(NC(=O)OCc2ccccc2)/C(F)=C/[C@@H](C)C(=O)O)cc1", "note": "(stereo not given in full)", "values": [{"measurement": "inhibition", "value": "3.33% (inactive)"}]}, {"smiles": "COC(=O)Nc1c(C)n(C)n(-c2ccccc2)c1=O", "values": [{"measurement": "inhibition", "value": "3.72% (inactive)"}]}, {"smiles": "CCN1C(=O)N[C@@H](CCc2ccccc2)C(C(=O)OC)=C1C", "values": [{"measurement": "inhibition", "value": "4.12% (inactive)"}]}, {"smiles": "Cc1ccc(-c2csc(NCCc3nc4cc(Cl)c(Cl)cc4n3CCOCCO)n2)cc1", "values": [{"measurement": "inhibition", "value": "7.32% (inactive)"}]}, {"smiles": "C=CCNC(=O)c1csc(-c2ccccc2)n1", "values": [{"measurement": "inhibition", "value": "10.9% (inactive)"}]}, {"smiles": "C=CCNc1nc(N)c(C(=C(C#N)C#N)c2ccccc2)s1", "values": [{"measurement": "inhibition", "setting": "above what the read-out allows, likely interference", "value": "654% (active)"}]}, {"smiles": "CCOC(=O)CN1C(=O)N[C@@H](c2ccc(Br)cc2)C(C(C)=O)=C1C", "values": [{"measurement": "inhibition", "value": "-1.77% (inactive)"}]}, {"smiles": "COC(=O)c1c(C)cc(O)c(C)c1O", "values": [{"measurement": "inhibition", "value": "12% (inactive)"}]}, {"smiles": "CC(C)(C)Oc1ccccc1Nc1nc(NCCO)nc(N2CCCC2)n1", "values": [{"measurement": "inhibition", "value": "-10.1% (inactive)"}]}, {"smiles": "NC1=NC[C@@H](Cc2ccc(O)cc2)N1CC1CCCCC1", "values": [{"measurement": "inhibition", "value": "10.2% (inactive)"}]}, {"smiles": "C=CCOC(=O)C1=C[C@@H](c2ccccc2)C[C@@H](OCc2ccc(CO)cc2)O1", "values": [{"measurement": "inhibition", "value": "4.95% (inactive)"}]}, {"smiles": "CC[C@H](C)[C@@H](C(=O)N1CCNCC1)n1cc([C@@H](N)Cc2ccc(O)cc2)nn1", "values": [{"measurement": "inhibition", "value": "-30% (inactive)"}]}, {"smiles": "CC1(c2nnc(-c3ccncc3)o2)CC(c2cccnc2)=NO1", "note": "(stereo not given)", "values": [{"measurement": "inhibition", "value": "-44.9% (inactive)"}]}, {"smiles": "O=C1CCC(=O)N(O)CCCCCNC(=O)CCC(=O)N(O)CCCCCNC(=O)CCC(=O)N(O)CCCCCN1", "values": [{"measurement": "inhibition", "value": "-1.74% (inactive)"}]}, {"smiles": "Fc1ccc2nc(N3CCCCC3)sc2c1", "values": [{"measurement": "inhibition", "value": "-11.1% (inactive)"}]}, {"smiles": "Fc1ccc2nc(Nc3nc4c(s3)CCCC4)sc2c1", "values": [{"measurement": "inhibition", "value": "35.3% (active)"}, {"measurement": "inhibition", "setting": "[1]", "value": 127, "unit": "%"}]}, {"smiles": "O=C(CCS(=O)(=O)c1ccccc1)Nc1nc2c(s1)CCCC2", "values": [{"measurement": "inhibition", "value": "-10.7% (inactive)"}]}, {"smiles": "CCCCN1C(N)=NC[C@@H]1CC1CCCCC1", "values": [{"measurement": "inhibition", "value": "6.72% (inactive)"}]}, {"smiles": "NC(=O)[C@H]1CC2(CC(c3cccc(NC(=O)[C@H]4CCC(=O)N4)c3)=NO2)CN1C(=O)c1ccccc1C(=O)c1ccccc1", "note": "(stereo not given in full)", "values": [{"measurement": "inhibition", "value": "20.3% (inactive)"}]}, {"smiles": "Cc1cccc(NC(=S)NCc2ccc3[nH]c4c(c3c2)CCCC4)c1", "values": [{"measurement": "inhibition", "value": "-2.9% (inactive)"}]}, {"smiles": "COc1ccc(SCCN2CCN(CC(C)C)CCC2=O)cc1", "values": [{"measurement": "inhibition", "value": "8.87% (inactive)"}]}, {"smiles": "CCOC(=O)CSc1nnc(NC(=O)c2cccc(S(=O)(=O)N3CCCC3)c2)s1", "values": [{"measurement": "inhibition", "value": "5.07% (inactive)"}]}, {"smiles": "CCOC(=O)c1csc(NC(=O)c2ccc(S(=O)(=O)N3CCCC3)cc2)n1", "values": [{"measurement": "inhibition", "value": "96.7% (active)"}, {"measurement": "inhibition", "setting": "[1]", "value": 82.9, "unit": "%"}]}, {"smiles": "COc1ccc(C(=O)Nc2nc(-c3ccc(S(=O)(=O)N4CCOCC4)cc3)cs2)cc1", "values": [{"measurement": "inhibition", "value": "-26.7% (inactive)"}]}, {"smiles": "Cc1nc(-c2ccc(Cl)cc2)sc1C1(C)CC(c2ccccc2F)=NO1", "note": "(stereo not given)", "values": [{"measurement": "inhibition", "value": "7.68% (inactive)"}]}, {"smiles": "COC(=O)C1=C[C@@H](C(=O)OC)[C@@H]2C3=C(C(=O)[C@]2(C)NC(=O)c2ccccc2)[C@H](C)n2c(=O)n(C)c(=O)n2[C@@H]3C1", "values": [{"measurement": "inhibition", "value": "2.28% (inactive)"}]}, {"smiles": "O=C(C1=C[C@H](c2ccc(C(F)(F)F)cc2)C[C@H](OCc2ccc(CO)cc2)O1)N1CCN(Cc2ccccc2)CC1", "values": [{"measurement": "inhibition", "value": "3.78% (inactive)"}]}, {"smiles": "CCN1C(=O)N[C@@H](c2ccccc2)C(C(=O)OC)=C1C", "values": [{"measurement": "inhibition", "value": "-30% (inactive)"}]}, {"smiles": "Cc1ccc(C)c(CSc2nc(-c3ccco3)nc3c2c(=O)n(C)c(=O)n3C)c1", "values": [{"measurement": "inhibition", "value": "4.13% (inactive)"}]}, {"smiles": "C/C=C(/C)C(=O)Nc1cccc(C2=NOC3(C2)C[C@@H](C(N)=O)N(C(=O)C2(C)CC2)C3)c1", "note": "(stereo not given in full)", "values": [{"measurement": "inhibition", "value": "4.45% (inactive)"}]}, {"smiles": "NC(=O)C1=C[C@@H](c2csc3ccccc23)C[C@@H](OCc2ccc(CO)cc2)O1", "values": [{"measurement": "inhibition", "value": "19.8% (inactive)"}]}, {"smiles": "CCCCCCCCCCCCN1[C@@H](CC(C)=O)c2cc(F)cc(F)c2S1(=O)=O", "values": [{"measurement": "inhibition", "value": "-11.3% (inactive)"}]}, {"smiles": "COc1ccccc1C1=CC(=O)CCC1", "values": [{"measurement": "inhibition", "value": "7.57% (inactive)"}]}, {"smiles": "CC1(C)C2CC[C@]3(C)C(CC=C4[C@@H]5C[C@@](C)(CO)CC[C@]5(C(=O)O)CC[C@]43C)[C@@]2(C)CC[C@@H]1O", "note": "(stereo not given in full)", "values": [{"measurement": "inhibition", "value": "9.9% (inactive)"}]}]}
